A short description of test [1]: compound effects on lung adenocarcinoma cell viability – A549, calcein-AM fluorescence, 48 h, basal, profiling panel (AID 1162). Also: test concentration not given here. The note with it: higher = more signal.
Test [2] in a line: compound effects on differentiated 3T3-L1 adipocyte viability – cell-based, 3T3-L1 adipocytes, calcein-AM fluorescence, 48 h, basal, profiling panel (AID 1163). Also: test concentration not given here. The settings on record: 3T3-L1 adipocytes viability, higher = more signal.
A short description of test [3]: compound effects on hepatocellular carcinoma cell viability – HepG2, calcein-AM fluorescence, 48 h, basal, profiling panel (AID 1164). Also: test concentration not given here. The note with it: higher = more signal.
The nature of test [4]: compound effects on multiple myeloma cell viability – MM1S, calcein-AM fluorescence, 48 h, basal, profiling panel (AID 1165).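 Also: viability of MM1S multiple myeloma cells under basal unstimulated conditions; test concentration not given here.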 The note with it: higher = more signal.
Test [5] in a line: calcein-AM signal in unstimulated myeloma cells – cell-based, calcein-AM fluorescence, 48 h, PK04 Diversity Set, profiling panel (AID 1166).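 Also: cells grown under basal conditions without added stimulus; test concentration not given here.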 The note with it: RPMI8226 myeloma viability, higher = more signal.
A short description of test [6]: JC-1 mitochondrial signal, unstimulated HepG2 cells – cell-based, JC-1 fluorescence, 24 h, 100 nL compound, profiling panel (AID 1167). Also: test concentration not given here. The settings on record: HepG2 mitochondrial potential, higher = more signal.
Test [7] in a line: JC-1 mitochondrial signal, unstimulated adipocytes – cell-based, JC-1 fluorescence, 3T3-L1 adipocytes, 24 h, 100 nL compound, profiling panel (AID 1168). Also: test concentration not given here. The settings on record: JC-1 mitochondrial fluorescence, higher = more signal, called active from +8 up or from −8 down.
Test [8] in a line: JC-1 mitochondrial signal, unstimulated myeloma cells – cell-based, JC-1 fluorescence, RPMI8226, 24 h, 100 nL compound, profiling panel (AID 1169). Also: test concentration not given here. The settings on record: JC-1 mitochondrial potential fluorescence, higher = more signal.
The nature of test [9]: JC-1 mitochondrial signal, unstimulated MM1S myeloma – cell-based, JC-1 fluorescence, 24 h, 100 nL compound, profiling panel (AID 1170). Also: test concentration not given here. The settings on record: MM1S mitochondrial potential, higher = more signal.
The nature of test [10]: resazurin metabolic signal in A549 cells – cell-based, resazurin fluorescence, 24 h, PK04 Diversity Set, profiling panel (AID 1171). Also: test concentration not given here. The note with it: A549 viability, higher = more signal, called active from +8 up or from −8 down. (In general: Alamar Blue is a resazurin reagent that responds to reducing activity.)
Test [11] is described as follows: resazurin metabolic signal in HepG2 cells – cell-based, resazurin fluorescence, 24 h, PK04 Diversity Set, profiling panel (AID 1172). Also: test concentration not given here. The note with it: HepG2 viability, higher = more signal.
A short description of test [12]: budding yeast growth changes without added modifier – OD600, strain BY4716, 24 h, basal condition, primary screen (AID 1173). The note with it: S. cerevisiae BY4716 growth, OD600, 24 h; higher = more signal, called active from +8 up or from −8 down.
Test [13] in a line: viability profiling in MM1S myeloma cells – cell-based, resazurin fluorescence, basal, 24 h, PK04 Diversity Set, profiling panel (AID 1174). Also: test concentration not given here. The note with it: higher = more signal, called active from +8 up or from −8 down.
For test [14], the target named is Dihydroorotate dehydrogenase (quinone), mitochondrial (Plasmodium falciparum (isolate 3D7)) (UniProt Q08210). The experiment in a line: inhibition of P. falciparum DHODH – biochemical, C-terminal His tag, absorbance 600 nm, primary screen (AID 1175).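 Also: recombinant parasite enzyme with a five histidine tag at its C terminus; test concentration not given here.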 The settings on record: PfDHODH enzyme, DCIP absorbance 600 nm; higher = more signal, called active from +8 up or from −8 down.
Sequence of Dihydroorotate dehydrogenase (quinone), mitochondrial (Plasmodium falciparum (isolate 3D7)) (Q08210 whole entry, looked up): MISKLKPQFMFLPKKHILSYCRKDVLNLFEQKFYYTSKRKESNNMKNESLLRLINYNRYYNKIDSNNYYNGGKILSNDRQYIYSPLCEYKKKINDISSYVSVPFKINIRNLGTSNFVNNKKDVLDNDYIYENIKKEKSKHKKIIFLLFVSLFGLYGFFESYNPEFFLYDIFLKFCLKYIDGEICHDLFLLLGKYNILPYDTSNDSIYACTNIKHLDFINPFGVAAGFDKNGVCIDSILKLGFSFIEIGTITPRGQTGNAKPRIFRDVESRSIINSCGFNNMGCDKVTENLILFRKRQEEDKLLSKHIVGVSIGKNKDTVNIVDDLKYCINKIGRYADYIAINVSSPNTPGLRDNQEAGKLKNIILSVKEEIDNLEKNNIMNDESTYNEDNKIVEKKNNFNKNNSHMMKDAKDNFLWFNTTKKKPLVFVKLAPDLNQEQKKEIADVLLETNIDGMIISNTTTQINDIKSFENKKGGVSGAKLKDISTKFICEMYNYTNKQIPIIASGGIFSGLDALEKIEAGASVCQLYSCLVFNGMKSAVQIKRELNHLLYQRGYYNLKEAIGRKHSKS

A short description of test [15]: inhibition of PAO1 biofilm formation – strain PAO1, LB-PBS medium, absorbance 600 nm, primary screen (AID 1176). Also: test concentration not given here. The note with it: P. aeruginosa PAO1 growth/biofilm, A600, 12 h; higher = more signal.
A short description of test [16]: growth modulation of vineyard yeast isolate – strain RM11-1a, OD600, basal, 24 h, primary screen (AID 1177).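 Also: cultures grown under basal conditions with no added stressor; test concentration not given here.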 The settings on record: S. cerevisiae RM11-1a growth, OD600, 24 h; higher = more signal, called active from +8 up or from −8 down.
A short description of test [17]: growth of efflux-deficient E. coli DRC39 – strain DRC39, OD650, 24 h, E. coli filamentation inducers, primary screen (AID 1178).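 Also: growth measured as culture turbidity by optical density at 650 nm; test concentration not given here.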 The note with it: E. coli DRC39 acrAB, higher = more signal, called active from +8 up or from −8 down.
The nature of test [18]: growth of efflux-deficient E. coli DRC39 – strain DRC39, OD650, 48 h, E. coli filamentation inducers, primary screen (AID 1179).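 Also: screen aims at cell division blockers that make cells filament.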 The settings on record: E. coli DRC39 delta-acrAB growth, higher = more signal, called active from +8 up or from −8 down.
The nature of test [19]: viability profiling in RPMI8226 myeloma cells – cell-based, resazurin fluorescence, basal, 24 h, PK04 Diversity Set, profiling panel (AID 1180).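 Also: RPMI8826 multiple myeloma cell line at 5000 cells per well; test concentration not given here.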 The note with it: higher = more signal.
Test [20] addresses E3 ubiquitin-protein ligase XIAP (Homo sapiens) (UniProt P98170). The experiment in a line: small molecules binding XIAP protein – biophysical, small-molecule microarray, fluorescence 635 nm, primary screen (AID 1181).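 Also: score merges 667 nm emission and signal to noise over triplicate slides.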 The note with it: higher = more signal.

Each structure is given as a SMILES string. The source made the active and inactive calls. Unless noted, no rule for the calls is given here.

Sequence of E3 ubiquitin-protein ligase XIAP (Homo sapiens) (P98170 whole entry, looked up): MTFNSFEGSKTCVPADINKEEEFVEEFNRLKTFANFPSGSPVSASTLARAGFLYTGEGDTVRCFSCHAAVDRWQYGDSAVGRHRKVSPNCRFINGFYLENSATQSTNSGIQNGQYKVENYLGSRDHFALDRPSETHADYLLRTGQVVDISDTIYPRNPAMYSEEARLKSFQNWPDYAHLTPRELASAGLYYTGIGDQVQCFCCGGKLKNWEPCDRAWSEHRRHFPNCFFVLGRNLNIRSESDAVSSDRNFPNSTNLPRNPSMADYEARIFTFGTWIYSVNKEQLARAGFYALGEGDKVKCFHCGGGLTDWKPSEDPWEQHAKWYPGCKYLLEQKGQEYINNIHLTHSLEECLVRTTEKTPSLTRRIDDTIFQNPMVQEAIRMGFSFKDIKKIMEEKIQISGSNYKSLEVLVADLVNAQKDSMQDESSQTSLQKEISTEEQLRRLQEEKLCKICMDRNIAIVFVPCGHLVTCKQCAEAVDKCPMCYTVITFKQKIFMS

With `CCCCC(=C=CC[C@@H](O)c1ccc(OCCO)cc1)C[C@@H](O)c1ccccn1`, the z-score in test [1] was -0.0074; in test [2], 0.0358; in [3], 0.333; in [4], -2.63; in test [5] it was -0.616; in [6], -1.05. For the same compound, the z-score in test [7] is -1.58 (inactive); in [8], -0.674; in [9], -0.94; in test [10] it was -0.477 (inactive); in test [11] it was -0.517; in test [12], -1.12 (inactive). The z-score in test [13] is -0.769 (inactive); in [15], 0.932 (inactive); in [16], 0.43 (inactive); in [17], 0.753 (inactive); in test [18], 0.239 (inactive); in [19], -0.541. Moreover, the results for the composite z-score in test [14] and in test [20] were -8.71 (active) and 0.133, respectively.
As to `COC(=O)C(CC#Cc1ccc2c(c1)[C@]1(C(=O)N2)[C@H](c2ccc(O)cc2)N2[C@H](c3ccccc3)[C@H](c3ccccc3)OC(=O)[C@H]2[C@@H]1C(=O)N1CCc2cc(OC)c(OC)cc2C1)C(=O)OC`, the z-score was -0.581 in [1]; -0.959 in test [2]; -0.184 in test [3]; -1.71 in [4]; -4.43 in test [5]; -2.15 in test [6]. Further, the z-score was 0.124 (inactive) in [7]; -1.22 in [8]; -1.03 in [9]; -0.0149 (inactive) in [10]; 0.445 in test [11]; 0.954 (inactive) in test [12]. The z-score in test [13] is -0.938 (inactive); in test [15] it was 0.573 (inactive); in [16] it was 1.58 (inactive); in [17], -0.158 (inactive); in [18], -0.627 (inactive); in test [19], -4.12. Besides, the composite z-score is -11.2 (active) in test [14] and -0.117 in test [20].
For the compound `COc1ccc([Si](C)(C)[C@H]2[C@H](CCn3cc([C@H](O)c4ccccc4)nn3)O[C@@]3(C(=O)N(C)c4c(Br)cc(C)cc43)[C@@H]2C)cc1`, the z-score is -1.94 in [1]; 1.69 in [2]; -4.58 in test [3]; -2.48 in test [4]; -4.31 in test [5]; -0.281 in test [6]. The z-score was -0.162 (inactive) in test [7]; -1 in [8]; 0.212 in test [9]; -2.66 (inactive) in test [10]; -2.69 in [11]; -0.691 (inactive) in [12]. For the same compound, the z-score in test [13] is -3.29 (inactive); in test [15] it was 1.03 (inactive); in [16], 1.01 (inactive); in test [17] it was 0.566 (inactive); in [18] it was 0.132 (inactive); in test [19], -5.5. The composite z-score in test [14] was 1.19 (inactive); in test [20], 0.0512.
Regarding `O=C1O[C@H](c2ccccc2)[C@H](c2ccccc2)N2[C@H]1[C@@H](C(=O)NC[C@H](O)c1ccccc1)[C@]1(C(=O)Nc3ccc(C#CCCO)cc31)[C@H]2c1ccccc1OCCO`, the z-score in test [1] is -0.661; in test [2], 1.43; in test [3], -1.12; in [4], -0.751; in test [5], -1.41; in test [6], -0.864. In addition, the z-score is 2.89 (inactive) in [7]; -0.72 in test [8]; -0.341 in test [9]; 1.86 (inactive) in [10]; 1.19 in test [11]; 0.904 (inactive) in test [12]. For the same compound, the z-score was -1.12 (inactive) in test [13]; 0.517 (inactive) in [15]; 1.48 (inactive) in test [16]; 0.439 (inactive) in test [17]; -0.467 (inactive) in test [18]; -0.591 in [19]. Also, the values for the composite z-score in test [14] and in test [20] were -0.532 (inactive) and -0.209, respectively.
`COc1cccc(OC)c1C(=O)O[C@H]1[C@@H]2OC(=O)[C@H](Cc3cccc(Br)c3)C/C=C/C[C@@H](Cc3cccc(Br)c3)C(=O)O[C@H]2[C@@H](OC)O[C@@H]1CO`: the z-score in test [1] is -0.144; in [2], 0.0726; in test [3], -0.215; in test [4] it was -2.6; in test [5] it was -3.88; in test [6], -3.42. Moreover, the z-score was -0.819 (inactive) in test [7]; -0.735 in test [8]; -0.211 in test [9]; -0.952 (inactive) in test [10]; -0.946 in test [11]; -0.696 (inactive) in test [12]. In addition, the z-score in [13] is -1.11 (inactive); in [15] it was 0.277 (inactive); in test [16], 0.788 (inactive); in test [17], -0.0368 (inactive); in [18], 0.165 (inactive); in test [19] it was -1.38. The composite z-score in test [14] is -0.491 (inactive); in [20] it was 0.182.
For the compound `COCCOC(=O)N1C(=O)[C@@]2(c3cc(C#CC4(O)CCCCCC4)ccc31)[C@H](c1ccc(OCCO)cc1)N1[C@H](c3ccccc3)[C@H](c3ccccc3)OC(=O)[C@H]1[C@@H]2C(=O)N1CCCCCCC1`, the z-score in [1] was -0.359; in test [2] it was 2.14; in test [3] it was 0.292; in [4] it was -0.834; in test [5] it was -1.78; in [6], -1.1. Further, the z-score was -2.25 (inactive) in test [7]; -0.468 in [8]; -1.08 in test [9]; -0.557 (inactive) in test [10]; -0.768 in test [11]; 0.973 (inactive) in [12]. Further, the z-score in test [13] is -0.418 (inactive); in test [15] it was 1.16 (inactive); in test [16] it was 2.11 (inactive); in test [17], -2.2 (inactive); in test [18], -1.8 (inactive); in test [19], 0.0982. Besides, the figures for the composite z-score in test [14] and in [20] were 0.0448 (inactive) and -0.151, respectively.
`CC(C)(C)OC(=O)CC[C@]1(C(N)=O)N=C(c2ccc(OCCCO)cc2)O[C@H]1c1ccccc1CN=[N+]=[N-]`: the z-score in [1] was 0.249; in test [2] it was 0.434; in test [3], 0.088; in test [4], -0.0887; in [5], -0.387; in [6] it was -1.01. Also, the z-score in test [7] is 0.352 (inactive); in [8], 0.469; in test [9], 0.0608; in test [10] it was 0.316 (inactive); in test [11] it was 0.0283; in test [12], 0.632 (inactive). Moreover, the z-score in [13] was 0.455 (inactive); in test [15] it was -0.568 (inactive); in [16], 1.55 (inactive); in test [17], 2.09 (inactive); in [18] it was 0.64 (inactive); in [19], 0.282. The composite z-score in test [14] was 0.369 (inactive); in test [20], 0.108.
Take `Cc1ccc(S[C@]2(C(=O)NCCN3CCOCC3)CC(=O)N(C3CCCCC3)[C@@H]2c2ccc(CO)cc2I)cc1`: the z-score in test [1] is 0.312; in test [2], 0.0138; in test [3], 0.293; in test [4] it was -2.42; in test [5] it was -2.46; in test [6] it was 2.54. Also, the z-score is 0.11 (inactive) in test [7]; -0.457 in test [8]; -1.53 in [9]; 2.04 (inactive) in test [10]; 1.5 in [11]; -0.0113 (inactive) in test [12]. For the same compound, the z-score in test [13] is 0.482 (inactive); in test [15], -0.447 (inactive); in test [16] it was 1.27 (inactive); in [17] it was 0.464 (inactive); in [18], 0.677 (inactive); in test [19] it was -1.29. For the same compound, the composite z-score in test [14] is 0.88 (inactive); in test [20], -0.302.

The values above are taken from PubChem BioAssay.
